Laboratory results published in the supplement of paper PMC9694430.
Counter-ions that a name gives are not always drawn.

Assays:
Experiment in all cases: thermal shift delta Tm vs DMSO control; higher = stronger stabilization (binding)
Conditions in all cases: 12.5 µM; protein concentration 2 µM
LOC_OS02G45750-cb003 = test system: LOC_OS02G45750-cb003
In short: (§1)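 Compounds dissolved in DMSO were added to purified rice kinase domain constructs, which had been expressed in E. coli, for differential scanning fluorimetry. Each well held 19.5 μl of 2 μM kinase in 100 mM potassium phosphate pH 7.5, 150 mM NaCl, 10% glycerol and 5 × SYPRO Orange. Fluorescence was followed from 25°C to 95°C at a rate of 0.05°C/s. Shifts in Boltzmann-fitted melting temperature are triplicate means relative to DMSO-only protein.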

LOC_OS02G54510-cb004 = test system: LOC_OS02G54510-cb004
In short: as §1

LOC_OS03G04050-cb001 = test system: LOC_OS03G04050-cb001
In short: as §1

LOC_OS03G12390-cb001 = test system: LOC_OS03G12390-cb001
In short: as §1

LOC_OS03G27990-cb004 = test system: LOC_OS03G27990-cb004
In short: as §1

LOC_OS03G50450-cb001 = test system: LOC_OS03G50450-cb001
In short: as §1

LOC_OS03G50810-cb003 = test system: LOC_OS03G50810-cb003
In short: as §1

LOC_OS04G35114-cb001 = test system: LOC_OS04G35114-cb001
In short: as §1

LOC_OS04G38480-cb003 = test system: T1, LOC_OS04G38480-cb003
T1 sequence (whole entry): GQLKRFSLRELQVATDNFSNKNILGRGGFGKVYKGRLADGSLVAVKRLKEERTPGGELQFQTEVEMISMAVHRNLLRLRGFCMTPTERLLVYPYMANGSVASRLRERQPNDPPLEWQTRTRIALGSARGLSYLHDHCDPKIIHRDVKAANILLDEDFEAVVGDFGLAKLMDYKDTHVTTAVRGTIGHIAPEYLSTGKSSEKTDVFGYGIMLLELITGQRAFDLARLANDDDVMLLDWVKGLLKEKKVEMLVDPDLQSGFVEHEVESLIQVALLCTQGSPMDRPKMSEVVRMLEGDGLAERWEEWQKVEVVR
In short: as §1

LOC_OS04G41100-cb001 = test system: T2, LOC_OS04G41100-cb001
T2 sequence (whole entry): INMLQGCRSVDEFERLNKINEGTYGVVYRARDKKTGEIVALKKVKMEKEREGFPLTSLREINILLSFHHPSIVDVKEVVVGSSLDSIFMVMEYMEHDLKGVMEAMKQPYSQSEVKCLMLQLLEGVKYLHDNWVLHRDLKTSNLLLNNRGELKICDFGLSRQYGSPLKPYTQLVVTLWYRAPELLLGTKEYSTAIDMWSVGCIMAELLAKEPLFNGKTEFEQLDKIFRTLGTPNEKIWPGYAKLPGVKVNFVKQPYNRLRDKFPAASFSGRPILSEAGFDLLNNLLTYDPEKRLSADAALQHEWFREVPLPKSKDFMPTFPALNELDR
In short: as §1

Row | SMILES | thermal shift delta Tm (LOC_OS02G45750-cb003) [°C] | thermal shift delta Tm (LOC_OS02G54510-cb004) [°C] | thermal shift delta Tm (LOC_OS03G04050-cb001) [°C] | thermal shift delta Tm (LOC_OS03G12390-cb001) [°C] | thermal shift delta Tm (LOC_OS03G27990-cb004) [°C] | thermal shift delta Tm (LOC_OS03G50450-cb001) [°C] | thermal shift delta Tm (LOC_OS03G50810-cb003) [°C] | thermal shift delta Tm (LOC_OS04G35114-cb001) [°C] | thermal shift delta Tm (LOC_OS04G38480-cb003) [°C] | thermal shift delta Tm (LOC_OS04G41100-cb001) [°C]
1 | N#CCNC(=O)c1ccc(-c2ccnc(Nc3ccc(N4CCOCC4)cc3)n2)cc1 [Momelotinib (CYT387)] | 7.23 | 1.25 | 0.41 | 2.09 | 0.29 | 1.99 | 2.03 | 3.88 | 3.2 | 2.25
2 | COc1cc2ncnc(Oc3cccc(NC(=O)Nc4cc(C(C)(C)C(F)(F)F)on4)c3)c2cc1OC | 0.81 | 1.05 | 0.36 | 0.21 | 0.47 | 0.59 | 0.19 | 0.57 | 0.16 | 0.2
3 | C[C@@H]1COCCN1c1cc(C2([S@](C)(=N)=O)CC2)nc(-c2cc[nH]c3nccc2-3)n1 | 0.39 | 0.1 | 0.32 | -0.31 | 0.13 | 0.46 | 0.2 | 2.45 | 0.68 | 0.52
4 | CC(C)n1nc(-c2cc3cc(O)ccc3[nH]2)c2c(N)ncnc21 [Torkinib (PP242)] | 1.42 | 0.85 | 0.29 | 2.95 | 0.64 | 0.48 | 0.71 | 5.09 | 1.25 | 0.2
5 | CCCCCCCCc1ccc(CCC(N)(CO)CO)cc1 [Fingolimod (FTY720) HCl] | -0.8 | -0.96 | -0.79 | -1.7 | -0.42 | -0.24 | -1.68 | -0.12 | 0.32 | 0.19
6 | Cn1cnc2c(F)c(Nc3ccc(Br)cc3Cl)c(C(=O)NOCCO)cc21 [Selumetinib (AZD6244)] | 0.34 | 0.31 | 0.26 | 0.11 | -0.04 | -0.25 | 0.02 | 0.24 | 0.38 | 0.75
7 | CCc1cnn2c(NCc3ccc[n+]([O-])c3)cc(N3CCCC[C@H]3CCO)nc12 | 0.58 | 0.19 | 0.27 | 1.31 | 0.33 | 0.63 | 0.67 | 0.57 | 0.56 | 0.68
8 | CCn1c(=O)c(-c2ccc(Cl)cc2Cl)cc2cnc(Nc3ccc(N4CCNCC4)c(F)c3)nc21 | 10.1 | 8.42 | -0.88 | 4.85 | 10.7 | 0.54 | 6.99 | 11 | 3.17 | 2.82
9 | C=CC(=O)Nc1cccc(Nc2nc(Nc3ccc(Oc4ccnc(C(=O)NC)c4)cc3)ncc2F)c1 | 0.72 | 1.23 | 0.77 | 2.55 | 0.98 | 1.34 | 2.61 | 2.69 | 3.42 | 0.73
10 | CN1CCN(c2ccc3nc(-c4c(N)c5c(F)cccc5[nH]c4=O)[nH]c3c2)CC1 [Dovitinib (TKI-258, CHIR-258)] | 13 | 0.96 | 0.58 | 2.88 | 4.19 | 2.43 | 4.84 | 7.2 | 1.57 | 0.95
11 | NCC(=O)Nc1ccc(-n2nc(C(F)(F)F)cc2-c2ccc3c(ccc4ccccc43)c2)cc1 | -0.16 | -0.91 | 0.64 | 0.8 | -0.15 | 0.36 | 0.37 | -0.57 | 1.25 | 0.65
12 | CC(=O)Nc1cccc(-n2c(=O)n(C3CC3)c(=O)c3c(Nc4ccc(I)cc4F)n(C)c(=O)c(C)c32)c1 | 0.35 | -0.04 | 0.2 | -0.13 | 0.22 | 0.62 | 0.43 | 0.56 | 0.86 | 0.62
13 | Nc1nc(N)c(N=O)c(OCC2CCCCC2)n1 | 0.64 | 0.21 | 0.46 | 3.99 | 2.79 | 0.35 | 0.92 | 1.13 | 1.28 | 0.59
14 | COc1cc(OC)cc(N(CCNC(C)C)c2ccc3ncc(-c4cnn(C)c4)nc3c2)c1 | 1.81 | 2.46 | 0.37 | 0.27 | 0.3 | 0.28 | 0.45 | 0.74 | 2.14 | 0.41
15 | O=C1Cc2c([nH]c3ccc(Br)cc23)-c2ccccc2N1 [Kenpaullone] | 6.87 | 1.11 | 0.51 | 5.47 | 2.21 | 0.9 | 2.26 | 4.7 | 2.14 | 2.07
16 | O=C1NC(=O)[C@@H](c2cn3c4c(cccc24)CCC3)[C@@H]1c1c[nH]c2ccccc12 [Tivantinib (ARQ 197)] | 0.51 | 0.03 | 0.44 | -0.01 | 0.43 | 0.17 | 0.07 | 0.51 | 0.13 | 0.36
17 | C[C@H]1CNCCCN1S(=O)(=O)c1cccc2cncc(F)c12 [Ripasudil (K-115) hydrochloride dihydrate] | 0.9 | -0.02 | 0.39 | 0.39 | 0.16 | 0.22 | 0.68 | 0.3 | 1.26 | 0.24
18 | COc1cc(N2CCC(N3CCN(C)CC3)CC2)ccc1Nc1ncnc(Nc2ccccc2S(=O)(=O)C(C)C)n1 | 1.85 | 0.1 | 0.24 | 1.69 | 0.28 | 0.36 | 0.99 | 0.74 | 1.16 | 0.34
